Compound activity as filed in PubChem.
A selection: hits, their analogues and other compounds. The true share with any hit is near 11%.
G9a block: qHTS Assay for Inhibitors of Histone Lysine Methyltransferase G9a; Histone-lysine N-methyltransferase EHMT2 (Homo sapiens), Q96KQ7; G9a H3K9 monomethylation, AlphaScreen, 2 h; Potency, µM (series often up to 102 µM), inactives show top-dose activity, negative = inhibition, most hits filed as inhibitors; actives 8.8% (n = 350,000); also: potency is read from the fitted curve at half-maximal effect; nearly all actives have a fitted effect of over 75% in size
Target sequence (Q96KQ7 913-1193 limits assumed): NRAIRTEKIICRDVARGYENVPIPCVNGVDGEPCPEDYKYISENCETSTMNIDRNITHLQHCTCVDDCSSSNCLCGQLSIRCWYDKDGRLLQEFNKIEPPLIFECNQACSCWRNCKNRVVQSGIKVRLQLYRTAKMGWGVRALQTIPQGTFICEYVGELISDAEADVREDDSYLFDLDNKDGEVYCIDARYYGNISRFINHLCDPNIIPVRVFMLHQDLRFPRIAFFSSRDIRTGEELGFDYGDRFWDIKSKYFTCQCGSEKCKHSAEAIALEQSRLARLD
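AlphaScreen read-out: biotin-H3K9 peptide (500 nM) methylation by 20 nM enzyme with 20 uM SAM, 2 h at room temperature after 15 min compound preincubation; anti-monomethyl H3K9 antibody plus donor/acceptor beads, 10 min dark.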
Tau fluor cs: Counterscreen qHTS for Inhibitors of Tau Fibril Formation, Fluorescence Polarization; tau K18 P301L Alexa594 fluorescence, heparin fibrillization; Potency, µM (series often up to 57.7 µM), inactives show at the highest dose activity change, negative = decrease; actives 0.93% (n = 280,000); also: potency is read from the fitted curve at half-maximal effect; nearly all actives have a fitted effect of over 55% in size
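Human tau K18 P301L (15 uM unlabeled, 0.24 uM Alexa 594-labeled) in 100 mM sodium acetate pH 7 with 20 uM heparin, 6 hr at 37 C. ThT 30 uM added, 1 hr ambient; Alexa 594 FP and total fluorescence read at 555/632 nm.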
Sfp inh: qHTS Assay for Inhibitors of Bacillus subtilis Sfp phosphopantetheinyl transferase (PPTase). actives 3.5% (n = 310,000). Potency, µM, for the others: largest response in the series, negative = inhibition, most hits filed as inhibitors. 4'-phosphopantetheinyl transferase ffp (Bacillus subtilis), Q9F4F7. AID 1490, 2009. Biochemical Sfp PPTase activity, qHTS;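 also: the enzyme is Sfp with the accession as filed and its product quenches rhodamine fluorescence; potency is read from the fitted curve at half-maximal effect; 0% = enzyme reaction without inhibitor and -100% = no enzyme wells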
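Compounds were incubated with enzyme (final 15 nM) for 15 min at room temperature before substrate addition started the reaction. Fluorescence at 525 nm excitation, 598 nm emission was recorded immediately and after 30 minutes.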
Tau ThT inhib: qHTS for Inhibitors of Tau Fibril Formation, Thioflavin T Binding | recombinant tau K18 P301L, heparin-induced fibrillization, ThT fluorescence | Potency, µM (titrated, usually from 57.4 µM), without a hit: at the highest dose activity, negative = inhibition, most hits filed as inhibitors | actives 2.1% (n = 270,000) | AID 1460, 2008; also: potency is read from the fitted curve at half-maximal effect; nearly all actives have a fitted effect of over 55% in size
Target sequence (P10636 561-689 P618L limits assumed): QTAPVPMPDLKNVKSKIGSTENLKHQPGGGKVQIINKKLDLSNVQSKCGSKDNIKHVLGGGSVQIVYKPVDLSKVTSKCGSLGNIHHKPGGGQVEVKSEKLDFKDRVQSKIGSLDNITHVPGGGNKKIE
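Using a mix of unlabeled (15 uM) and Alexa 594-labeled (0.24 uM) tau K18 P301L, heparin-triggered fibrillization over 6 hr at 37 C was scored by ThT fluorescence.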
FBPA coupling cs: qHTS Assay for Inhibitors of Fructose-1,6-bisphosphate Aldolase from Giardia Lamblia: Coupling assay counterscreen. activity change, negative = inhibition, % at 58.2 µM, hits read low. coupling enzyme system counterscreen, AmpLite Red fluorescence. actives 0.67% (n = 290,000); in the data active = activity change below about -30%
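Counterscreen lacking aldolase: glyceraldehyde-3-phosphate coupling-enzyme reagent preincubated 10 min at RT with compound (at 57.5 uM final), then substrate/coupling system with AmpLite Red added; fluorescence read at 525/598 nm after 20 min RT.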
Tau FP inhib: qHTS for Inhibitors of Tau Fibril Formation, Fluorescence Polarization. Microtubule-associated protein tau (Homo sapiens), P10636. K18 P301L tau heparin fibrillization, Alexa594 FP, 6 h. actives 0.39% (n = 280,000). AID 1468, 2008. Potency, µM (top dose mostly 57.7 µM), for the others: top-dose activity, negative = inhibition, most hits filed as inhibitors; also: potency is read from the fitted curve at half-maximal effect; nearly all actives have a fitted effect of over 55% in size
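Heparin (20 uM) drove fibril formation of recombinant tau K18 P301L, 15 uM unlabeled with 0.24 uM Alexa 594 label, for 6 hr at 37 C in 100 mM sodium acetate pH 7. Fluorescence polarization (555/632 nm) read 1 hr after 30 uM ThT.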
* hit, by the source's call; ? = inconclusive; · = no result shown; [ ] = dose if it differs, or a comment. Unless noted, calls follow the shape of the dose curve; as a rule, active = well fitted curve in the direction sought with a large enough effect; inconclusive = small, poorly fitted or top-dose-only effect, or another doubt; inactive = no such curve, though single readings can be large; an effect the other way counts as inactive or inconclusive. Unless noted, % is scaled to controls: 0 for no effect and ±100 for the full control effect.

SMILES	G9a block	Tau fluor cs	Sfp inh	Tau ThT inhib	FBPA coupling cs	Tau FP inhib
COc1cc2c(cc1OC)C(c1ccc(-c3cc(Cl)ccc3Cl)o1)=NCC2	?	-4.8%	?	?	-8.8	5.2%
Cn1c(SCC(N)=O)nnc1-c1ccc(S(=O)(=O)N2CCCC2)cc1	3.7%	·	22.1%	·	-1.7	·
COC(=O)c1c(-c2cccc(OC)c2)csc1N	39.8µM*	-24.0%	56.2µM*	?	-8.5	2.7%
O=C(C(Cc1ccccc1)n1cccc1)N1CCN(c2cccc(Cl)c2)CC1 (centres undefined)	?	-23.8%	12.9%	?	0.3	0.8%
Cc1ccc(C(C)C)c(OCCCn2ccnc2C)c1	10µM*	·	-24.1%	·	-2.4	·
CSc1ccc(/C=C2\CCn3c2nc2cc(C(=O)O)ccc2c3=O)cc1	?	·	1.3%	·	-0.4	·
Cc1ccc2cc(C3C(C#N)=C(N)Oc4c3ccc3cccnc43)c(=O)[nH]c2c1 (centres undefined)	-19.5%[0.0925 µM]	-27.2%	10µM*	?	-39.1*	?
Cc1c(C)n(CCN(C)C)c2ccc(C(=O)OCCN(C)C)cc12	14.1µM*	·	2.2%	·	·	·
CCCCOc1cccc(C(=O)Nc2ccc(S(=O)(=O)Nc3nnc(CC)s3)cc2)c1	-16.3%	·	21.3%	·	6.8	·
CN1CCN(Cc2c(O)ccc3occ(C(=O)c4ccccc4)c23)CC1	-9.1%[59 µM]	2.0%	8.2%	-11.0%	-0.2	14.1%
O=C(Nc1ccc2c(c1)nc1n2CCN(Cc2ccccc2)C1)c1cccs1	?	-29.1%	-9.9%	?	0.6	-4.9%
O=C(NCCc1ccc(Cl)cc1)c1cccnc1	56.2µM*	-4.6%	-2.3%	-9.0%	0.1	?
CCN1CCN(Cc2ccc(NC(=O)c3cc(NC(=O)c4cc5cccc(OC)c5o4)cc(OC)c3)cc2C(F)(F)F)CC1	?	?	44.7µM*	1.7%	-2.2	?
Cc1ccc(CSc2ncc(Cl)c(C(=O)Oc3ccccc3F)n2)cc1	33.3%[59 µM]	-24.2%	·	15.8µM*	·	-12.1%
Cc1ccc(C2/C(=C(\O)c3ccc4c(c3)OCCO4)C(=O)C(=O)N2Cc2cccnc2)cc1 (centres undefined)	56.2µM*	·	14.8%	·	10.5	·
COc1cc(C(=S)N2CCOCC2)cc(OC)c1OS(=O)(=O)c1ccc(C)cc1	28.2µM*	·	56.2µM*	·	-3.1	·
CCOc1ccc(NC(=O)c2c[nH]n3c(=O)cc(C4CCN(C(=O)OC(C)(C)C)CC4)nc23)cc1	11.2µM*	-6.5%	0.9%	·	-4.8	10.5%
COc1ccc(N2CCN(C(=O)CCc3ccccc3)CC2)cc1	31.6µM*	·	7.4%	·	-0.4	·
COc1ccc(CN2CCN(c3ncccn3)CC2)c(C)c1C	4.47µM*	·	-21.1%	·	-1.7	·
COCCn1c(=O)c(-c2ccc(Cl)cc2)nc2cnc(N3CCOCC3)nc21	8.0%[0.501 µM]	·	15.3%	·	1.7	·
Cc1ccc(-c2nnc(Nc3ccccc3)c3ccccc23)cc1S(=O)(=O)NCC1CCCO1 (centres undefined)	3.4%[0.501 µM]	?	-7.5%	-2.3%	-2.3	-3.4%
Cc1cc(C)n(-c2ccc(C(=O)Nc3ccc(C)c(S(=O)(=O)N4CCOCC4)c3)cc2)n1	27.7%	-18.4%	22.3%	1.2%	-4.6	-1.1%
Cn1nnc2c(NCc3ccccc3)ncnc21	-8.1%[59 µM]	-2.0%	·	-6.5%	·	-5.7%
NS(=O)(=O)c1ccc(NC(=O)CSc2nc3c(cnn3-c3ccccn3)c(=O)[nH]2)cc1	39.8µM*	·	·	·	·	·
Cc1cccc(OCC(=O)NC(=S)N2CCCc3ccccc32)c1	11.2µM*	-22.5%	79.4µM*	?	·	7.2%
O=C(COc1cccnc1[N+](=O)[O-])c1ccc(Cl)s1	·	?	2µM*	5.01µM*	-29.7	10µM*
